Screening results deposited in PubChem by The Scripps Research Institute Molecular Screening Center.
Most compounds without a hit are left out; they make up all but 1.8% or so of the library.
LYPLA1 counter = LYPLA1 (human) inhibition in PME1 counter-screen; O75608; recombinant LYPLA1, FP-Rh probe fluorescence polarization; inhibition, % at 5.9 µM; actives 0.16% (n = 320,000); AID 2174;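 active = inhibition above the mean of all tested compounds plus 3 SD, set per campaign, cut at about 14% in these data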;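 note: inhibitors block serine hydrolase probe labeling of LYPLA1 so polarization falls; 0% = enzyme with DMSO and 100% = wells lacking LYPLA1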
Target sequence (O75608 whole entry, looked up): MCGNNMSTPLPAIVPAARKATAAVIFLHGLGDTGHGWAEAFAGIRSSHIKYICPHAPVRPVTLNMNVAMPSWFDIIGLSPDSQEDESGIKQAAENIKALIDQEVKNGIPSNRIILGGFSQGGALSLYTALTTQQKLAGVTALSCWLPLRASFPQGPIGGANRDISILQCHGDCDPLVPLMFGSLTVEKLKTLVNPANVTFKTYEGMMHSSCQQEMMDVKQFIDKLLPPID
PP5 primary = PP5 (human) phosphatase inhibition; P53041; purified PP5c, OMFP substrate fluorescence; inhibition, % at 6.7 µM; actives 0.18% (n = 320,000);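 active = inhibition above the campaign's mean inhibition across all tested compounds plus 3 SD, cut at about 9.5% in these data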;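 note: 0% = DMSO only and 100% = 100 µM cantharidin control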
LYPLA2 counter = counter-screen for PME1 inhibitors: inhibitors of human LYPLA2; actives 0.38% (n = 320,000); AID 2177; recombinant LYPLA2, FP-Rh probe fluorescence polarization; inhibition, % at 5.9 µM;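 active = inhibition above the screen-wide mean plus 3 SD, limit set per campaign, cut at about 26% in these data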;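 note: 0% = LYPLA2 with DMSO and 100% = wells lacking LYPLA2 enzyme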
Target sequence (O95372 whole entry, looked up): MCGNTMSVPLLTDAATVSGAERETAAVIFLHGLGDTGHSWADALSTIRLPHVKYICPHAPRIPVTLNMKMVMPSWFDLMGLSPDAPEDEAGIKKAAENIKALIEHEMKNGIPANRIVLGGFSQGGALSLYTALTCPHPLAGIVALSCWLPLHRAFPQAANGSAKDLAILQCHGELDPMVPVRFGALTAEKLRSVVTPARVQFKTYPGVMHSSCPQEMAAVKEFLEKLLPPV
Fam108B inh = counter-screen for RBBP9 inhibitors: inhibitors of mouse Fam108B; recombinant Fam108B, FP-Rh probe fluorescence polarization; inhibition, % at 9.51 µM; actives 0.33% (n = 300,000);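 active = inhibition above the screen mean inhibition plus 3 SD, computed separately per campaign, cut at about 18% in these data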;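 note: inhibitors lower polarization as less probe binds the enzyme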
PP1 inh = counter-screen for PP5 inhibitors: inhibitors of human PP1-alpha; inhibition, % at 6.7 µM; P62136; actives 0.9% (n = 320,000); purified PP1alpha, OMFP fluorescence;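 active = inhibition above the mean inhibition of all tested compounds plus 3 SD, computed separately for each screening campaign, cut at about 15% in these data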
PME-1 inh = PME-1 (human) inhibition; Q9Y570; AID 2130; recombinant PME-1, FP-Rh probe fluorescence polarization; inhibition, % at 5.9 µM; actives 0.53% (n = 320,000);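 active = inhibition above the campaign mean of all compounds plus 3 SD, cut at about 26% in these data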;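 note: competitive labeling of PME-1 active site by serine hydrolase directed probe; 0% = PME-1 with DMSO and 100% = wells lacking PME-1 enzyme; inhibitors block probe labeling so polarization falls and inhibition rises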
PP1 confirm = human PP1 phosphatase inhibition, confirmation; purified PP1alpha, OMFP substrate fluorescence; inhibition, % at 6.7 µM; shares compounds with PP1 inh; AID 2358; actives 52% (n = 1,900);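 active = mean PP1 inhibition above a set limit taken from the earlier primary screen, cut at about 15% in these data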
PP5 counter = counter-screen for PP1 inhibitors: human PP5 phosphatase inhibition; shares compounds with PP1 inh; purified PP5c, OMFP fluorescence; inhibition, % at 6.7 µM; actives 4% (n = 1,900); AID 2360;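 active = mean PP5 inhibition over triplicate wells above about 9.5% taken from the earlier PP1 screen, limit read from the data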
Starred values were filed as active, the others as inactive; . = not tested or not shown.

SMILES	LYPLA1 counter	PP5 primary	LYPLA2 counter	Fam108B inh	PP1 inh	PME-1 inh	PP1 confirm	PP5 counter
Cc1cc(C)nc(SCc2nnc(SCC(=O)Nc3nccs3)n2Cc2ccco2)n1	-0.7	-0.7	8.0	-2.0	-2.1	-4.3	.	.
COc1ccc(NC(=O)c2ccc(CNc3c(NC4CCCCC4)c(=O)c3=O)cc2)c(OC)c1	1.6	0.9	1.1	-1.9	21.1*	-0.6	19.4*	-0.8
Cc1ccc(Nc2c(-c3ccccn3)nc3cc(C)ccn23)cc1	4.9	5.0	0.6	-1.0	40.3*	5.7	42.3*	2.8
CN(c1ccccc1)S(=O)(=O)c1ccc(C(=O)Nc2nnc(C3CC3)o2)cc1	2.5	-0.1	5.3	1.4	21.9*	1.7	18.7*	0.0
O=C(N/N=C/c1ccc2c(c1)OCO2)c1ccc2c(c1)OCCO2	-3.8	1.4	2.7	4.5	-1.4	-4.5	.	.
O=C(O)C1Nc2c(C(F)(F)F)ccc(Cl)c2C2C=CCC12 (stereo unspecified)	1.9	-1.0	6.0	-3.1	1.3	0.7	.	.
COc1ccc(/C=C2\SC(=S)N(CCC(=O)N(CCO)c3ccccc3)C2=O)cc1OC	0.4	-0.5	11.2	-8.1	-1.4	3.0	.	.
Cc1ccc(C)c(S(=O)(=O)N2CCC(c3nc4c(nnn4Cc4ccc5c(c4)OCCO5)c(=O)[nH]3)CC2)c1	-24.2	5.4	-48.0	-22.4	23.6*	-17.4	21.8*	-0.1
Cc1ccc(NC(=O)CSCC(=O)NNC(=O)c2nn(C)c(=O)c3ccccc23)cc1	0.7	-2.8	-0.9	.	-2.1	-1.8	.	.
COCCn1c(C)cc(/C=N/NC(=O)c2cc3ccccc3cc2O)c1C	-13.1	3.6	3.5	.	5.8	9.3	.	.
CCCCCCN(C(=O)CCCCCN1C(=O)NC(c2ccc(-c3ccccc3)cc2)C(C(=O)OCc2ccccc2)=C1C)C(C(=O)NCCCC)c1ccc(OCC(=O)OC)c(C(=O)OC)c1 (stereo unspecified)	-1.8	-1.3	-12.7	-7.0	37.9*	-3.4	21.2*	-4.4
CCCCC(=O)NC(c1ccc(C(C)C)cc1)c1ccc2cccnc2c1O (stereo unspecified)	-1.6	-2.2	0.3	2.1	22.9*	-8.1	20.9*	-6.8
CC1=C(C(=O)Nc2ccccc2)C(c2ccc(C)cc2)N=C(Nc2nc3ccccc3o2)N1 (stereo unspecified)	-0.3	-1.9	-7.5	-3.0	22.6*	-1.8	25.3*	-0.2
COc1cc(/C=N/N=C(/N)c2nonc2N)cc(Br)c1OCc1ccccc1C	-6.9	3.9	-12.3	-4.9	0.5	-7.1	.	.
COc1ccc(S(=O)(=O)NCc2ccc(C(=O)N3CCN(c4ccccn4)CC3)cc2)cc1	-1.1	1.2	8.4	-4.2	-3.7	8.6	.	.
COCCNC(=O)c1onc(CSc2ccccc2)c1C(=O)NCCOC	-0.8	3.4	5.9	-4.6	4.1	-4.1	.	.
Cc1cccc(Nc2nnc(SCC(=O)c3ccc(Br)s3)s2)c1C	-10.1	0.8	-18.5	-12.8	20.7*	-19.5	21.2*	7.1
Cc1cc2ccccn2c1C(C[N+](=O)[O-])c1ccc(N(C)C)cc1 (stereo unspecified)	-1.6	2.7	1.2	-1.8	19.5*	7.9	4.4	9.8*
CCCCCCN(C(=O)CCCCCN1C(=O)NC(c2ccc(-c3ccccc3)cc2)C(C(=O)OCc2ccccc2)=C1C)C(C)C(=O)NCCCC (stereo unspecified)	-0.9	3.0	-8.7	-11.9	25.2*	-4.6	22.8*	4.2
O=C(c1ccc2nc[nH]c2c1)N1CCN(c2ncc(C(F)(F)F)cc2Cl)CC1	1.5	4.2	4.6	3.5	-0.1	2.0	.	.
C[C@@H]1C(=O)OC[C@H]1NC(=O)OCc1ccccc1	-2.7	3.0	-1.3	-2.9	0.3	4.0	.	.
Cc1ccccc1NC(=O)C1C2CCC(O2)C1C(=O)O (stereo unspecified)	0.7	62.8*	-0.8	-1.7	50.8*	3.0	31.7*	40.6*
COCCCNC(=O)c1cc2cc(Br)ccc2oc1=O	3.7	-1.6	4.7	9.0	-3.5	4.8	.	.
Cc1ccc(C)c(OCCn2cc(/C=C(/C#N)C(=O)NCC3CCCO3)c3ccccc32)c1 (stereo unspecified)	-16.8	6.3	-28.2	-11.5	52.8*	-19.8	1.6	-2.5
Nc1[nH]n(-c2ccccc2)c(=O)c1N=Nc1ccccc1	2.3	2.9	3.3	10.2	0.2	23.6	.	.
SMILES	LYPLA1 counter	PP5 primary	LYPLA2 counter	Fam108B inh	PP1 inh	PME-1 inh	PP1 confirm	PP5 counter
CCN(CC(=O)Nc1ccc(OC)cc1)C(=O)Cc1coc2cc(C)c(C)cc12	0.1	2.5	3.1	.	3.1	2.1	.	.
CCn1cc(C(=O)O)c(=O)c2cc(F)c(N3CCN(S(=O)(=O)c4ccc(Br)cc4)CC3)cc21	-4.2	-0.4	-1.3	-4.2	19.1*	3.4	41.2*	-0.6
COc1cccc(/C=N/NC(=O)N/N=C/c2cccc(OC)c2O)c1O	-4.3	-0.2	-7.7	5.1	21.5*	-33.7	16.0*	-6.6
CC(Oc1ccc(Cl)cc1)C(=O)N1CCN(C(=O)c2ccco2)CC1 (stereo unspecified)	0.8	-1.0	3.1	.	-3.5	-1.6	.	.
O=C(COC(=O)CCNS(=O)(=O)c1ccccc1)Nc1ccc(OC(F)F)cc1	0.6	2.0	-2.7	.	0.8	7.6	.	.
CCCOc1cccc(C2C(C(=O)c3ccco3)=C(O)C(=O)N2CCN(CC)CC)c1 (stereo unspecified)	-2.0	-0.2	2.1	1.3	7.5	-1.0	.	.
O=C(O)CCn1c(=S)n(CCC(=O)O)c2ccccc21	3.1	0.0	0.3	2.5	0.5	0.8	.	.
O=C(Cc1cc(=O)[nH][nH]1)N/N=C/C=C/c1ccccc1	-2.5	-1.6	-2.0	3.1	19.2*	-1.6	9.3	0.6
O=C(CSc1nnc(-c2ccc(O)cc2)n1Cc1ccco1)c1cccs1	-2.6	3.5	2.5	-5.8	29.7*	-7.4	-6.6	-7.5
CCOC(=O)c1c(-c2ccc(-c3ccccc3)cc2)csc1NC(=O)C1C2CCC(O2)C1C(=O)O (stereo unspecified)	2.6	11.1*	17.7	0.5	22.2*	-1.0	14.9	3.1
Cc1occc1-c1nnc(SCC(=O)Nc2nccs2)n1Cc1ccco1	1.4	-1.0	-2.8	1.8	29.7*	-1.3	-5.5	-4.5
CCN(c1ccccc1)S(=O)(=O)c1ccc(C(=O)Nc2nnc(C3CC3)o2)cc1	1.4	-1.6	6.6	6.8	30.7*	4.4	29.4*	-2.0
COc1c(OC)c(O)c2c(=O)c(O)c(-c3ccccc3)oc2c1OC	0.3	0.9	2.3	0.1	17.7*	6.3	29.5*	-4.0
